# Compound activity: PubChem, National Center for Advancing Translational Sciences (NCATS)
# The entries come from a sample that favours hits as a whole.
# Methyltransferases: Primary Screen for Target Class Profiling of Small Molecule Inhibitors of Methyltransferases; purified enzyme, MTase-Glo SAH luminescence; stronger effect = lower value; calls only at 40 µM; 3.9% of 25,000 active; call rule not given here
#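 Each enzyme was reacted with SAM and its substrate, with compounds tested once at 40 uM; SAH formed was read by MTase-Glo luminescence.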
# * marks the source's active call; other numbers are inactive results; i = inactive; + = active, no number; ! = not active in a repeat. % is scaled to controls: 0 for no effect and ±100 for the full control effect.
SMILES,Methyltransferases
O=S(=O)(c1cc(F)ccc1F)N1CCC(n2cc(CCCO)nn2)CC1,i
CC1=CC(=O)CC(C)(C)C1CCC(C)O[C@@H]1O[C@H](CO[C@@H]2OC[C@@H](O)[C@H](O)[C@H]2O)[C@@H](O)[C@H](O)[C@H]1O (stereo partly specified),+
COc1ccc(CNC(=O)c2ncn3c2C(=O)N(C2CC2)C(C)(C(=O)NCc2cccc(C)c2)C3)cc1 (stereo unspecified),i
COc1ccc(-n2c(C)cc(CNS(=O)(=O)c3ccc4c(c3)oc(=O)n4C)c2C)cc1,i
CC1c2cccn2CCN1C(=O)Nc1cccc(Cl)c1 (stereo unspecified),i
CCN1C(=O)c2c(C(=O)NCCc3ccc(OC)cc3OC)ncn2CC1(C)C(=O)NC1CCCC1 (stereo unspecified),i
CCC(C)NC(=O)c1ccc2c(=O)nc3c(-c4cccc(F)c4)n[nH]n3c2c1 (stereo unspecified),i
COc1ccc(CNC(=O)Cn2ccc3cc(S(=O)(=O)N4CCCC4)ccc32)cc1,i
CCCCN1C(=O)c2cc(C(=O)Nc3ccccc3CC)nn2CC1(C)C(=O)NC1CCCC1 (stereo unspecified),i
COc1cccc(-c2ccc(C(=O)N3CCC(NC(=O)c4ccc(C(F)(F)F)cc4)CC3)cc2)c1,i
CCOc1ccc(C(=O)Cn2nc3n(CCCOC(C)C)c(=O)c4ccccc4n3c2=O)cc1,i
O=C(Cn1c(=O)c2ccc(Cl)cc2n2nncc12)Nc1ccc(Oc2ccccc2)cc1,i
Clc1ncoc1-c1c[nH]c2ccccc12,i
O=C(CCc1nnc2n(CCc3ccccc3)c(=O)c3ccccc3n12)NCCCN1CCCCC1,+
COc1ccccc1CCNC(=O)c1cc2n(n1)CC(C)(C(=O)NCc1ccc(F)cc1)N(C)C2=O (stereo unspecified),i
O=C(Nc1ccc(C(F)(F)F)cn1)N1CCN(c2ncccc2C(F)(F)F)CC1,+
CCc1ccc(N2C(=O)c3cc4occc4n3CC2(C)C(=O)NC2CCCCC2C)cc1 (stereo unspecified),i
CCOc1cc2ncc(C#N)c(Nc3ccc(OCc4ccccn4)c(Cl)c3)c2cc1NC(=O)/C=C/CN(C)C,i
Cc1c(Cl)cccc1NC(=O)c1ncn2c1C(=O)N(C1CC1)C(C)(C(=O)NCCCOC(C)C)C2 (stereo unspecified),i
O=C(c1ccc(Nc2nn3c(=O)c4ccccc4nc3s2)cc1)N1CCN(c2ccccn2)CC1,i
CN(C)CCCn1cc(C2=C(c3c[nH]c4ccccc34)C(=O)NC2=O)c2ccccc21,+
CCCC1c2ccc(C)n2CCN1C(=O)Nc1ccccc1C(F)(F)F (stereo unspecified),i
Nc1nonc1-c1nc2cnccc2n1C1CCCCC1,+
COc1cccc(Nc2ncc3c(n2)C(C)(C(=O)N2CCN(c4ccccn4)CC2)CC3)c1 (stereo unspecified),i
COc1cccc(C(=O)NC2CCN(c3cc(-c4cccs4)[nH]n3)CC2)c1OC,i
SMILES,Methyltransferases
C=C1C(=O)O[C@@H]2[C@H]3C(C)=CC(=O)C3=C(C)[C@@H](OC(=O)/C(C)=C\C)[C@H](O)[C@@H]12,i
COc1cccc(NC(=O)N2Cc3c(sc4c3CCCC4)-n3cccc3C2C)c1 (stereo unspecified),i
C[C@H]1c2cccc(O)c2C(O)=C2C(=O)[C@]3(O)C(O)=C(C(N)=O)C(=O)[C@@H](N(C)C)[C@@H]3[C@@H](O)[C@@H]21,+
CCOc1ccccc1CNC(=O)c1cc2n(n1)CC(C)(C(=O)NC1CCCCCC1)N(C)C2=O (stereo unspecified),i
Cc1ccc(CNC(=O)C2(C)Cn3nc(C(=O)NCCN4CCCCC4)cc3C(=O)N2C)cc1 (stereo unspecified),i
Cc1ccccc1CNC(=O)C1(C)Cc2ccccc2C(=O)N1Cc1ccccc1 (stereo unspecified),i
Cc1ccc(CNC(=O)C2(C)Cn3cnc(C(=O)NCc4ccccc4Cl)c3C(=O)N2C2CC2)cc1 (stereo unspecified),i
CCOC(=O)c1cc2n(n1)CC(C)(C(=O)NCc1ccccc1)N(Cc1cccc(C)c1C)C2=O (stereo unspecified),i
CC(C)(O)C1CC=C(C(=O)OC[C@H]2O[C@@H](Oc3cc(C(=O)O)cc(O)c3O)[C@H](O)[C@@H](O)[C@@H]2O)CC1 (stereo partly specified),+
CC(NS(=O)(=O)c1ccc(Cl)c(-c2nnc(-c3ccccc3)o2)c1)C(=O)O (stereo unspecified),i
CCC(C)NC(=O)c1ccc2c(=O)n(C(C)C)c3nn(CC(=O)NC4CCCC4)c(=O)n3c2c1 (stereo unspecified),i
O=S(=O)(c1ccccc1)c1nnn2c1nc(Nc1cccc(F)c1)c1ccccc12,i
COc1ccc2cc3n(c2c1)CC(C)(C(=O)NC1CCCC1)N(c1ccc(C)cc1)C3=O (stereo unspecified),i
O=C(Nc1ccc(F)c(Cl)c1)c1cnc(-c2ccccc2)nc1-c1ccncc1,i
CC1CCC(NC(=O)C2(C)Cn3c(cc4occc43)C(=O)N2Cc2cccc(Br)c2)CC1 (stereo unspecified),i
CC(C)Cn1c(=O)c2ccc(Cl)cc2n2c(SCC(=O)Nc3ccc4c(c3)OCO4)nnc12,i
CCCC1c2ccc(C)n2CCN1C(=O)Nc1ccc(F)cc1F (stereo unspecified),i
O=C1NC(Cc2c[nH]c3ccccc23)C(=O)NC1Cc1c[nH]c2ccccc12 (stereo unspecified),i
COc1cccc(CSc2nnc3n(C)c(=O)c4ccc(C(=O)NC5CCCCC5)cc4n23)c1,i
CC(C)OCCCn1c(=O)c2ccccc2n2c(=O)n(CC(=O)Nc3ccccc3F)nc12,i
CCN1C(=O)c2c(C(=O)NCc3ccc(OC)c(OC)c3)ncn2CC1(C)C(=O)NC1CCCC1 (stereo unspecified),i
CC(C)CCNC(=O)c1cc2n(n1)CC(C)(C(=O)NCc1ccc(F)cc1)N(C)C2=O (stereo unspecified),i
O=C(O)Cc1c(-c2ccccc2)c2cc(Cl)ccc2[nH]c1=O,i
CCC(C)OC(=O)C(C)Oc1ccc2c(=O)c(-c3ccc(OC)c(OC)c3)c(C(F)(F)F)oc2c1 (stereo unspecified),i
C=C1C(=O)O[C@@H]2/C=C(\C)CC/C=C(\C)CC[C@@H]12,i
SMILES,Methyltransferases
CNC(=O)CN1CCC(Oc2cc3c(Nc4cccc(Cl)c4F)ncnc3cc2OC)CC1,+
Cc1ccc(C)c(CSc2nnc3n(CCCOC(C)C)c(=O)c4ccccc4n23)c1,i
COc1c(O)cc2c(c1O)C(=O)O[C@H](C)[C@H]2O,+
Cc1ccc(CNC(=O)c2ncn3c2C(=O)N(C2CC2)C(C)(C(=O)NC2CCCC2)C3)cc1 (stereo unspecified),i
COc1ccc(S(=O)(=O)N2CCCC(CN3CCC(C)CC3)CC2)cc1 (stereo unspecified),i
C=C(C(=O)O)[C@@H]1CC=C2CCC[C@H](C)[C@@]2(C)C1,i
O=S(=O)(c1ccccc1)c1nnn2c1nc(NC1CCN(Cc3ccccc3)CC1)c1ccccc12,i
COc1cccc(CN2C(=O)c3nc4ccccc4n3CC2(C)C(=O)NC2CCCCCC2)c1OC (stereo unspecified),i
O=C(NCc1ccc2c(c1)OCO2)c1sc(=S)n2c1[nH]c(=O)c1cc3c(cc12)OCO3,i
CC1(CO)CC[C@]2(C(=O)O[C@@H]3O[C@H](CO)[C@@H](O)[C@H](O)[C@H]3O)CC[C@]3(C)C(=CCC4[C@@]5(C)C[C@H](O)[C@H](O[C@@H]6OC[C@@H](O)[C@H](O)[C@H]6O)[C@@](C)(CO)C5CC[C@]43C)C2C1 (stereo partly specified),+
Clc1ccc(C2(c3ccc(-c4cn[nH]c4)cc3)CCNCC2)cc1,+
